Source: PubChem BioAssay AID1745847 (National Center for Advancing Translational Sciences (NCATS), 2022)
Among all 2,100 compounds or so, about 670 (32%) were called active. Roughly 50% stayed inconclusive and do not appear here. Calls come from the whole dose curve; as a rule, active = well fitted inhibition curve with a large enough effect; inconclusive = small, poorly fitted or top-dose-only effect; inactive = no such curve, though single readings can be large or run the other way. The list shows a part of the results.

assay: CMV-Luciferase Counterscreen for Inhibitors of ATXN expression; details: HEK-293 CMV-luciferase reporter, luminescence, 24 h; series mostly up to 57.5 µM; activity change, negative = inhibition: at the top concentration; note: nearly all actives have a fitted effect of over 55% in size
% is set by controls: 0 for no effect and ±100 for the full control effect; potency is the fitted concentration of half-maximal effect.

Compound | Potency | activity change, negative = inhibition
CCOc1ccccc1C(=O)Nc1ccc2nc(N3CCN(c4ncccn4)CC3)cc(C)c2c1 | 11.2 µM (active) | 
COc1c(C)cccc1C(=O)Nc1ccc(N2CCN(C(=O)c3ccccc3C)CC2)cc1 | 15.8 µM (active) | 
O=C(N/N=C/c1c(O)ccc2ccccc12)c1ccc(CO)nc1 | 8.91 µM (active) | 
O=C(Nc1ccc(N2CCOCC2)c(Cl)c1)c1c(F)c(F)c(F)c(F)c1F |  | 29.5% [at 11.4 µM] (inactive)
COc1ccc2oc(/C=C/N(C)C)c(C(=O)c3ccc(Cl)cc3)c2c1 | 12.6 µM (active) | 
CC(C)CC(=O)NC(=S)NNC(=O)c1ccc(NC(=O)C2CCCCC2)cc1 |  | 8.7% [at 11.4 µM] (inactive)
O=C(Nc1ccc(Cl)cc1)Nc1ccc(N2CCCC2)c(S(=O)(=O)Nc2ccccc2Cl)c1 | 3.98 µM (active) | 
Cc1ccc(/C=N/Nc2ccnc3cc(Cl)ccc23)c(C)c1 | 14.1 µM (active) | 
C/C(=N\NC(=O)C(C)n1nc(C)c([N+](=O)[O-])c1C)c1ccccc1O (stereo not drawn) | 2.51 µM (active) | 
O=[N+]([O-])c1ccc(O)c(/C=N/Nc2ncnc3c2cnn3-c2ccccc2)c1 | 1.58 µM (active) | 
COc1cc2[nH]c(=O)n(CCCCCC(=O)N3CC=C(c4ccccc4)CC3)c(=O)c2cc1OC | 3.16 µM (active) | 
CCN(CC)c1ccc(/C=N/NC(=O)CNC(=O)C2COc3ccccc3O2)c(O)c1 (stereo not drawn) | 0.398 µM (active) | 
O=C(N/N=C/c1cc(Br)cc([N+](=O)[O-])c1O)c1ccc(NC(=O)c2ccc(F)cc2)cc1 | 3.16 µM (active) | 
CO[C@@]12[C@@H]3N[C@@H]3CN1C1=C(C(=O)C(N)=C(C)C1=O)[C@@H]2COC(N)=O |  | 10.2% [at 11.4 µM] (inactive)
Cc1ccccc1OCC(=O)N/N=C/c1cccc2cccnc12 | 15.8 µM (active) | 
CN(Cc1cnc2nc(N)nc(N)c2n1)c1ccc(C(=O)N[C@@H](CCC(=O)O)C(=O)O)cc1 | 0.0063 µM (active) | 
Cc1cc(Oc2ccc(Cl)cc2)nc(-c2ccccn2)n1 |  | -22.3% (inactive)
Cc1ccc(S(=O)(=O)N(Cc2ccccc2)c2ccccc2C(=O)NCc2ccco2)cc1 | 22.4 µM (active) | 
CN1CCC[C@H]1CCNc1ccc2c(=O)c3ccccc3n(C)c2c1 |  | 8.82% (inactive)
CC(C)(C)S(=O)(=O)/C(C#N)=N/Nc1ccc(Cl)cc1 | 7.94 µM (active) | 
CC[C@]12c3[nH]c4ccc(Cl)cc4c3CCN1C(=O)[C@@H](CC(=O)NCC13CC4CC(CC(C4)C1)C3)C[C@@H]2C(=O)N1CCN(C(=O)C2CC2)CC1 | 14.1 µM (active) | 
COCCCn1c(-c2ccc(S(=O)(=O)N3CCOCC3)cc2)csc1=Nc1ccccc1 | 3.98 µM (active) | 
O=C(Cc1coc2cc3c(cc12)CCC3)OCC(=O)N1CCCC1=O | 15.8 µM (active) | 
CN(C)CCCNC(=O)/C=C/c1ccc(OCc2c(F)cccc2Cl)cc1 |  | -21.7% (inactive)
COc1ccc(-c2cc(C3CCN(c4ccc(C(C)=O)cc4[N+](=O)[O-])CC3)[nH]n2)cc1 | 11.2 µM (active) | 
CCSc1nc2ccccc2n1C(=O)/C=C\c1ccc(OC)c(OC)c1 | 14.1 µM (active) | 
Cc1cc2nc(-c3nnnn3Cc3ccccc3)c(=O)[nH]c2cc1C |  | -9.85% [at 11.4 µM] (inactive)
COc1cc(C#Cc2c(-c3cncn3C)n(C)c3ccc(-c4ccc(CN5CCOCC5)cc4)cc23)cc(OC)c1 |  | -6.42% [at 11.4 µM] (inactive)
